Test results reported in PubChem BioAssay.
Several values for one entry are separate records, joined by “and”; a condition that tells them apart may be missing. Identical values can stand only once. A structure can be active in one record and inactive in another. Activity calls are given as the source filed them.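 How the source made its calls, unless noted: active means compounds whose cell count with miR-34 switched on is under 0.7 times the count with it off; inactive means the rest.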

Key:
[1] = sensitizers of A549 cells to miR-34 induction, primary screen, imaging, A549 dox-inducible miR-34, nuclei and caspase counts (AID 1347080); details: A549 miR-34 inducible, Hoechst nuclei count, 48 h
[2] = survival rescue of mitochondrial mutant cells in low glucose, primary screen, MELAS cybrids, Rieske KO mouse fibroblasts, CellTiter-Glo (AID 1508586;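 active means mean z-score across replicates of 1.96 or higher in either the MELAS or the Rieske mutant cell line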;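 further: z relative to plate mean and SD of compound and empty wells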)
[3] = viability rescue of complex I mutant cybrids, primary screen, cell-based, galactose medium, ATP luminescence (AID 1645843;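 active means z-score of at least 1.8 in each of two replicates, scored against plate mean and spread of sample wells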;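 further: positive z means more ATP and so rescue of galactose-driven cybrid death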); details: complex I mutant cybrid cells, 72 h, stronger effect = higher value
[4] = liver-stage malaria parasite growth inhibition, primary screen, cell-based, HepG2, luciferase luminescence, HepG2 viability (AID 624349; in the data active means parasite load remaining mostly below about 12%, no sharp cut-off; inactive means mostly above about 10%;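 further: 100% = mean of DMSO negative control wells on the same plate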); details: P. berghei liver stage in HepG2, luciferase luminescence, concentration not given here; parasite load remaining: stronger effect = lower value; viability: measured here: HepG2 viability without parasites
[5] = hESC survival regulators, cell-based (AID 493140; call rule not given here;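 further: cells exposed to compounds for four days before counting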); details: human embryonic stem cell survival screen; stronger effect = higher value
[6] = stronger effect = lower value, cell number ratio, induced over uninduced
[7] = measured here: relative caspase fold change +Dox/-Dox
[8] = measured here: total cells with miR-34 induction, stronger effect = lower value
[9] = measured here: total cells without miR-34 induction
[10] = MELAS cybrid survival, CellTiter-Glo 48 h, stronger effect = higher value
[11] = Rieske KO mouse fibroblast survival, CellTiter-Glo 72 h

Structure (SMILES) | fold change [1, 6] | fold change [1, 7] | cell count [1, 8] | cell count [1, 9] | z-score [2, 10] | z-score [2, 11] | z-score [3] | parasite load remaining [4] | viability [4] | survival [5]
Cc1cc(C)nc(-c2cnn(CC(=O)Nc3cnn(C)n3)c2)n1 | 0.881 (inactive) | 1.67 | 8470 | 9620 | 0.0131 (inactive) | -0.562 | -0.525 (inactive) | – | – | –
CN(C)CCOc1ccc(C(=C(CCCl)c2ccccc2)c2ccccc2)cc1 | 0.778 (inactive) and 1.03 (inactive) | 1.46 and 0.374 | 3730 and 7050 | 4790 and 6850 | -0.446 (inactive) | -0.000629 | -1.88 (inactive) | – | – | –
CC(C)C1CCC(C(=O)NC(Cc2ccccc2)C(=O)O)CC1 (stereo unspecified) | 0.94 (inactive) and 0.917 (inactive) | 2.3 and 1.08 | 9290 and 9300 | 9880 and 10100 | -0.394 (inactive) | 0.0104 | 0.805 (inactive) | – | – | –
Fc1ccc(CC2CCNCC2)cc1 | 0.856 (inactive) | 0.77 | 8200 | 9580 | -0.906 (inactive) | 0.0714 | 0.525 (inactive) | – | – | –
Cc1ccc(NC(=O)NCCSCc2ccc(CN(C)C)o2)cc1Cl | 0.882 (inactive) | 0.585 | 6630 | 7520 | 0.133 (inactive) | -0.401 | -1.04 (inactive) | – | – | –
Nc1nc2ccccc2c(=O)[nH]1 | 0.901 (inactive) | 0.247 | 8880 | 9860 | 0.855 (inactive) | -0.798 | 0.65 (inactive) | – | – | –
COc1ccc(-c2cc(-n3cccn3)ncn2)c(-n2cccn2)c1 | 0.922 (inactive) | 1.07 | 8340 | 9050 | -0.554 (inactive) | 0.208 | -0.595 (inactive) | – | – | –
O=c1cc(-c2ccncc2)nc(-c2cccc(CN3CCCC(CO)C3)c2)[nH]1 (stereo unspecified) | 0.934 (inactive) | 0.922 | 8470 | 9070 | -0.423 (inactive) | 0.0738 | 0.08 (inactive) | – | – | –
CNC(=O)c1ccccc1-c1cccc2ccccc12 | 0.918 (inactive) | 0.701 | 8250 | 8980 | -0.403 (inactive) | -0.242 | -0.535 (inactive) | – | – | –
O=C(NN=Cc1cc(Br)c(O)c(Br)c1O)c1cccc(Br)c1 | 0.911 (inactive) | 0.461 | 2930 | 3220 | 1.44 (inactive) | 0.907 | -2.57 (inactive) | – | – | –
CC1(C)C[C@H]1C(=O)N/C(=C\CCCCSC[C@@H](N)C(=O)O)C(=O)O | 0.879 (inactive) | 0.978 | 9660 | 11000 | 0.461 (inactive) | 1.05 | 0.565 (inactive) | 23.2% (inactive) | 65% | –
CS(=O)(=O)c1ccc([C@@H](O)[C@@H](COC(=O)CN)NC(=O)C(Cl)Cl)cc1 | 0.967 (inactive) | 1.61 | 9390 | 9720 | -0.278 (inactive) | 1.38 | -1.12 (inactive) | 19.3% (inactive) | 69.5% | –
CC1/C=C/C=C/CC/C=C/C=C/C=C/C=C/C(O[C@@H]2O[C@H](C)[C@@H](O)[C@H](N)[C@@H]2O)CC(O)C(C(=O)O)C(O)CC(=O)CC(O)C(O)CCC(O)CC(O)CC(O)CC(=O)OC(C)C(C)C1O (stereo partly specified) | 0.86 (inactive) and 0.844 (inactive) | 1.56 and 1.28 | 9420 and 8760 | 11000 and 10400 | 2.26 (active) and 0.353 (inactive) | 0.0499 and 0.288 | 0.5 (inactive) | 90.8% (inactive) and 24.4% (inactive) | 111% and 90.5% | –
CC1=C(CC(=O)O)c2cc(F)ccc2/C1=C/c1ccc(S(C)=O)cc1 (stereo unspecified) | 0.93 (inactive) | 1.38 | 9820 | 10600 | -0.379 (inactive) | -0.389 | 0.615 (inactive) | 88.6% (inactive) and 52.4% (inactive) | 91.8% and 138% | 19.2 (inactive)
COC(=O)c1ccccc1O | 0.851 (inactive) | 1.32 | 10100 | 11800 | -0.407 (inactive) | -0.367 | 0.47 (inactive) | 53.2% (inactive) | 98% | –
